Reference: publication PMC12136788
In all, about 5,800 sequences were measured (“enrichment r”: median about 0.68, highest 2% from about 11 on). These entries were drawn from the full list.

B1: ENSG00000198589:be:win_3501|CDS|ENSG00000198589|bound_else_gene|NA|bound_elsewhere_windowed (ssRNA)
RNA: GGGAGUUCUACAGUCCGACGAUCUGAUACUGAAACUCAAGAUUCUAAAGAUUCUGGAAUUCAGACUAUGACAGCAUCAGGGUCUUCAGCUAUGUCACCAGAAACUACUGUUUCCCAAAUAGCUGUAGAAUCAGACCUUGGUCACAACAGAGGAUUGAGCAUCA
B2: chr5:136975339:136975545:-|3pUTR|ENSG00000152377|msi1|total|mutant (ssRNA)
RNA: GGGAGUUCUACAGUCCGACGAUCAGAGCCCAUCAAAUCCUGAGUGUCAGUUUGUUGUCCCUAUUGCCGAUGAAACCGUGAUGCCGCAAAAACCCCGUAAAUUCUGAAUGCUUUUCCACGCCGACUUAUCUGGAAUGUGAACACCAACAGAGGAUUGAGCAUCA
B3: chr3:124966548:124966651:-|3pUTR|ENSG00000173706|unk|total|mutant (ssRNA)
RNA: GGGAGUUCUACAGUCCGACGAUCAGGAAGAAUGCAAAGUUCAGUAUUUCAAUACUUUGUAUUUUACUUGAAAUUACCCUCCGCCGCAUCUUUUUUUUCCUGUCUGAAAGCUUUUGUGUGGAUGAGAAGGGACAUUUCAUUUCCCAACAGAGGAUUGAGCAUCA
B4: ENSG00000124766:be:win_801|CDS|ENSG00000124766|bound_else_gene|NA|bound_elsewhere_windowed (ssRNA)
RNA: GGGAGUUCUACAGUCCGACGAUCCUCGGCCUCCGCCUCCUCGGCAGCCUCGGCCUCCGCAGCGCUCGCGGCCCCGGGCAAGCACCUGGCGGAGAAGAAGGUGAAGCGCGUCUACCUGUUCGGCGGCCUGGGCACGUCGUCGUCCAACAGAGGAUUGAGCAUCA
B5: ENSG00000101945:stop:overlap|stop_codon|ENSG00000101945|stop_codon|NA|stop_codon (ssRNA)
RNA: GGGAGUUCUACAGUCCGACGAUCAGAAGCGGGUCCGUAUUGAAUGCAAGUGUGGGACUGAGUCCUGCCGCAAAUACCUCUUCUAGCCCUUAGAAGUCUGAGGCCAGACUGACUGAGGGGGCCUGAAGCUACAUGCACCUCCCCCAACAGAGGAUUGAGCAUCA
B6: chr12:24812577:24812678:-|3pUTR|ENSG00000060982|msi1|FALSE|unique (ssRNA)
RNA: GGGAGUUCUACAGUCCGACGAUCAUCCAAAGGAGCUUUUUCCUUAUUCUGUCAAGCAUUGAGAUCUUCUUCAGCUUUCAAUGUAGUUGCUAAAUACAAAUAAUGCUACUAGGUAGUGACUAAAUAUAGCAAACACUUCAUCAGCAACAGAGGAUUGAGCAUCA
B7: chr10:22535117:22535218:-|3pUTR|ENSG00000150867|unk|FALSE|unique (ssRNA)
RNA: GGGAGUUCUACAGUCCGACGAUCAAGGUACACAUACAUUAUUUGAGUAACUGUUUCCUUGGGGGCCAAUCUGUGUAUGCUUUUAGAAGUUUACAGAAUGCUUUUAUUUUUGUCUAUAACAAACAGUCUGUCAUUUAUUUCUGUCAACAGAGGAUUGAGCAUCA
B8: chr9:76611375:76614569:-|three_prime_utr|ENSG00000106772|control|control|control (ssRNA)
RNA: GGGAGUUCUACAGUCCGACGAUCAUGUUACCUUUUUCCACUUUGCACUACCUGGUGCCAUUCUAAAUUUCUAAGGGGAAAAAUAGAAAGUUUGUUUACUCUUAAGAUAUUUUAUGAAAUUGUGUGUACUUUCCUAUUUUGCCACAACAGAGGAUUGAGCAUCA
B9: chr12:131960804:131960905:+|CDS|ENSG00000183495|unk|total|mutant (ssRNA)
RNA: GGGAGUUCUACAGUCCGACGAUCCCCUCAGCAAGCCCGUCGGCACCCCAGUCUCCCAGUUAUCAAAUACAGCAGCUGAUGAACCGGAGCCCUGCAACCGGGCAGAACGUGAACAUCACCCUGCAGAGCGUGGGCCCUGUCGUCCAACAGAGGAUUGAGCAUCA
B10: chr1:154944474:154944574:-|3pUTR|ENSG00000163346|msi1_unk|FALSE|overlapping (ssRNA)
RNA: GGGAGUUCUACAGUCCGACGAUCUCGAGGCCCAGCACGAGGACUUACCCUGGGGUUUUGUUAGGUUUGGAAGCAGCUGUCCCUAGGGGGUGAAGUCCCCCCCCUUUUUUUUUUUACCCCUGCUUCUCCCACGGCUUCACCUCCCAACAGAGGAUUGAGCAUCA
B11: chr7:32869766:32869881:-|CDS|ENSG00000170852|unk|FALSE|bound_elsewhere (ssRNA)
RNA: GGGAGUUCUACAGUCCGACGAUCAUGUACUGUUAUUUUCCAAGGUCUGACUCAUGGGUAGAAAUGGCCAUGAGACAGACUAGUAGGUCCUUUGCUUCAGCUGCAGCUUUUGGUGAUAAAAUUUUCUAUAUUGGAGGGUUGCAUCAACAGAGGAUUGAGCAUCA
B12: chr2:42682433:42682535:+|CDS|ENSG00000057935|unk|FALSE|unique (ssRNA)
RNA: GGGAGUUCUACAGUCCGACGAUCUCACGCUAUGGAUACAUUGUAUAGACACAGCUAUGAUUUGAGCAGUGCCAUUAGUGUCUUAGUACCACUCGGAGGACCUGUUUUAUGCAGAGAUGAAAUGGAGGAAUGGUCAGCCUCUGACAACAGAGGAUUGAGCAUCA
B13: chr1:64832709:64832810:+|3pUTR|ENSG00000162437|msi1|total|mutant (ssRNA)
RNA: GGGAGUUCUACAGUCCGACGAUCACAGCCCGAAAGUUUAAGGUAAUUUCUAAGUAUACUACCUAUAAGUAACUGAUAAGAAUCCGGCAUCAUUCAGUGAUACCGCAGAUGACUAAUGGGUUUUUCAGGCCCUGCACUUCUCUUCAACAGAGGAUUGAGCAUCA
B14: chr7:16784014:16784129:+|3pUTR|ENSG00000106537|msi1_unk|total|mutant (ssRNA)
RNA: GGGAGUUCUACAGUCCGACGAUCGAUAAUUUACUUGCCGUCUUUUAUGAUUACACCAAUGUAUUCCCGAAACCGUUAUGUCUCCGGAAAUUGUGGUUUAAUUUUUGACUUUUACAGGUAAGUGCAAAGGAGAAGUGGUUUCAUCAACAGAGGAUUGAGCAUCA

Target: T1, UNK ZnF1-6 (called full-length) (human, UniProt Q9C0B0 30-357)
T1 sequence: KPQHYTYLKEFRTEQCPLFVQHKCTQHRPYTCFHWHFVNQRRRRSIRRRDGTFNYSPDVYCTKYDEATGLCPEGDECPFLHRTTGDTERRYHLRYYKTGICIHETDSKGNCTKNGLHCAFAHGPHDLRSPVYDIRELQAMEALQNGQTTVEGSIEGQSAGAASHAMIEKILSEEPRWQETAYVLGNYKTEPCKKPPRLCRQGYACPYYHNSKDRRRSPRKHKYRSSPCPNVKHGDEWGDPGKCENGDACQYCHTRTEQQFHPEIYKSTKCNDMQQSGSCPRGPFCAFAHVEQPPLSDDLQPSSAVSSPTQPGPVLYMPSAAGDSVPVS
Assay: nsRBNS (natural sequence RNA bind-n-seq); RBNS binding buffer (assumed for nsRBNS): 25 mM Tris pH 7.5, 150 mM KCl, 3 mM MgCl2, 0.01% Triton X-100, 500 ug/ml BSA, 20 U/ml SUPERase-In, 4 C; UNK is unkempt and MSI1 is Musashi-1; names of the RNAs are library labels; protein concentration not given here; high values mean tight binding

First: B1
Second: B2
The binding signal of the first is lower: 0.311 enrichment R for the first, 0.528 enrichment R for the second.

First: B3
Second: B4
The binding signal of the first is lower: 0.473 enrichment R for the first, 0.655 enrichment R for the second.

Compared with B5, B6 is lower in binding signal: 0.806 enrichment R for the first, 0.559 enrichment R for the second.

First: B7
Second: B8
The binding signal of the first is lower: 0.472 enrichment R for the first, 0.818 enrichment R for the second.

Going from B9 to B10, the binding signal rises from 1.09 enrichment R to 1.37 enrichment R.

Compared with B11, B12 is higher in binding signal: 0.714 enrichment R for the first, 0.747 enrichment R for the second.

Going from B13 to B14, the binding signal rises from 0.244 enrichment R to 0.435 enrichment R.
